Measurements reported in PubChem BioAssay (NCATS).
Records with an inconclusive call do not appear. Active and inactive are the calls of the source. Unless noted, the call rests on the fitted dose curve; in most records, active means well fitted curve in the direction sought with a large enough effect; inconclusive means small, poorly fitted or top-dose-only effect, or another doubt; inactive means no such curve, though single readings can be large; an effect the other way counts as inactive or inconclusive.

Key:
[1] = target: Lysosomal acid glucosylceramidase (Homo sapiens) (UniProt P04062); assay: Glucocerebrosidase-p2 (AID 348; in the data active means potency below about 10 µM; further: potency means the concentration at half of the fitted maximal effect); conditions: purified GBA, blue fluorogenic substrate, 40 min
Sequence of Lysosomal acid glucosylceramidase (Homo sapiens) (P04062 whole entry, looked up): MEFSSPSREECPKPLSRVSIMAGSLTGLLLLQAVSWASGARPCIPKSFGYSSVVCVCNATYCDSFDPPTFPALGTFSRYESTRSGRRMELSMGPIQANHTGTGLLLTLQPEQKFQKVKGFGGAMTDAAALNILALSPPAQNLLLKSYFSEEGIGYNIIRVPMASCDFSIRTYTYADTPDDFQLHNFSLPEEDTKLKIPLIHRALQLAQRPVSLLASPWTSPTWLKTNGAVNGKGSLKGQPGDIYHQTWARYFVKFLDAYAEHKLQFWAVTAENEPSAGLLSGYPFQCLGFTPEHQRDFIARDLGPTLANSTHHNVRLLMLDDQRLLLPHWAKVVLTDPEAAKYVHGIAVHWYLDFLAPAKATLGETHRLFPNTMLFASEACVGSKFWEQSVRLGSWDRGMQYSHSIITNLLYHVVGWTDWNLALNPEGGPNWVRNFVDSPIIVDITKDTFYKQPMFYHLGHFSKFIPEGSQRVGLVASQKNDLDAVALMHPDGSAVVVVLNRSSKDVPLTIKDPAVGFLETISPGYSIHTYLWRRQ
Outline: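 Compounds titrated from 0.6 nM upwards against 0.2 nM enzyme in pH 5.9 citric acid/KH2PO4, taurocholate, tween-20; blue fluorogenic substrate 80 uM, 40 min room temperature, stopped and read Ex 365/Em 440 for AC50.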

[2] = AP1 Signaling Pathway (AID 357; active means well fitted curve in either direction with a large enough effect, not every such curve was filed as active;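 further: ME-180 reporter cells stimulated with EGF at its EC50 level; on the % scale 0 is the no-effect control and ±100 the full control effect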); conditions: ME-180 AP-1-bla reporter, EGF-induced, beta-lactamase ratio, 5 h; at 7.69 µM (top of the series) unless noted
Outline: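 Read-out was the 460nm/530nm emission ratio (excitation 405nm) after CCF4 loading for 2.5 hours at room temperature. Cells carried an AP-1-driven beta-lactamase reporter, were stimulated with EC50 EGF plus compound for 5 hours, and AC50 values came from titrations.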

[3] = NFAT Signaling Pathway (AID 444; active means well fitted curve in either direction with a large enough effect, not every such curve was filed as active;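 further: carbachol stimulus at about its EC50 of 1 µM final; on the % scale 0 is the no-effect control and ±100 the full control effect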); conditions: Jurkat NFAT-bla M1, carbachol, beta-lactamase ratio, 5 h; at 7.69 µM (top of the series) unless noted
Outline: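 Jurkat cells carrying an NFAT-driven β-lactamase reporter and co-transfected muscarinic M1 receptor were treated with compound plus carbachol (1 uM final, an EC50 level) for 5 h at 37 °C. CCF4 loading followed for 1 h at RT; 460/530 nm ratio gave %activity.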

[4] = Stat Signaling Pathway (AID 446; active means well fitted curve in either direction with a large enough effect, not every such curve was filed as active;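 further: ME-180 cervical cancer cells given 40 pM IL-6 alongside compound; SIE-controlled beta-lactamase reporter measured as 460/530 nm FRET emission ratio; on the % scale 0 is the no-effect control and ±100 the full control effect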); conditions: ME-180 (cervical carcinoma) SIE beta-lactamase reporter, IL-6 stimulated, 5 h; at 7.69 µM (top of the series) unless noted
Outline: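 IL-6/STAT signaling read in ME-180 cells via an SIE beta-lactamase reporter. Stimulus was 40 pM IL-6 (its AC50) for 5 hrs, so both activation and inhibition register.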

[5] = target: Glucocorticoid receptor (Homo sapiens) (UniProt P04150); assay: GR-GFP Redistribution (AID 450;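 active means compounds whose dose series gives a full or clear partial fitted curve of increased nuclear translocation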; further: potency means the concentration at half of the fitted maximal effect); conditions: U2OS GR-GFP nuclear translocation, laser cytometry, 2 h
Sequence of Glucocorticoid receptor (Homo sapiens) (P04150 whole entry, looked up, the tested form may be a part): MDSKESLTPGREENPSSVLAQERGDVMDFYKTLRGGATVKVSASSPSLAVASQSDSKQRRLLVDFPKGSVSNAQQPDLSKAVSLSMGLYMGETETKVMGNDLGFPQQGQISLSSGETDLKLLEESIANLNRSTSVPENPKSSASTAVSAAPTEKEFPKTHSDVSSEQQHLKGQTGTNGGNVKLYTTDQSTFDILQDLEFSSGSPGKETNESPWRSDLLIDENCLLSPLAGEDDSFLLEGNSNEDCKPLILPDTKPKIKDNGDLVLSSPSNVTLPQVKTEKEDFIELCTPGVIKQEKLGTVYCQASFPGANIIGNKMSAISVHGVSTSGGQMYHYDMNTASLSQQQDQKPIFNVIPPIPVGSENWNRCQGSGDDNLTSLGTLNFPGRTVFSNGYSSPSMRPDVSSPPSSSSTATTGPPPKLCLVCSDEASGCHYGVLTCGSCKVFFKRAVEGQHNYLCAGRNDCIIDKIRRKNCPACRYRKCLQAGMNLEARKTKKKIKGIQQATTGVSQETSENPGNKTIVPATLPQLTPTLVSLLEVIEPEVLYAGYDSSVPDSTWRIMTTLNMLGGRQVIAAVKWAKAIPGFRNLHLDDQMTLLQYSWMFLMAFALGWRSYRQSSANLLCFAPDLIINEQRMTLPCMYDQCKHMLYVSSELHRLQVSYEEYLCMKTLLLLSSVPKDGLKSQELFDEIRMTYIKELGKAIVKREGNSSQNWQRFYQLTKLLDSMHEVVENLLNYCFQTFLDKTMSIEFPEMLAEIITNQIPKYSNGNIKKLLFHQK

[6] = target: Glucocorticoid receptor (Homo sapiens) (UniProt P04150); assay: GR-EFC Redistribution (AID 451; calls by dose curve; further: potency means the concentration at half of the fitted maximal effect); conditions: CHO-K1 GR-EFC translocation, beta-gal luminescence, 2 h
Outline: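 CHO-K1 cells stably expressing nuclear-localized β-gal enzyme acceptor and GR fused C-terminally to the enzyme donor fragment; ligand-driven nuclear translocation restores β-gal by complementation. Compounds titrated up to 46 uM final, 2 h at 37 °C; luminescence read.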

[7] = target: Mitogen-activated protein kinase 10 (Mus musculus) (UniProt Q61831); assay: JNK3 AlphaScreen Assay (AID 530; active means well fitted curve in either direction with a large enough effect, not every such curve was filed as active;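 further: kinase came from lysate of stimulated human HepG2 cells; signal reports phosphorylation of biotinylated GST-cJun 1-79 at Ser73 with 10 µM ATP; on the % scale 0 is the no-effect control and ±100 the full control effect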); conditions: JNK3 lysate, c-Jun phosphorylation; series mostly up to 57.1 µM
Outline: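 Inhibitors reduce antibody binding to phosphorylated biotin-cJun, lowering AlphaScreen luminescence. Lysates from HepG2 cells pre-activated by IL-1beta plus TNF-alpha supplied JNK3; compounds were titrated.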

[8] = target: 3',5'-cyclic-AMP phosphodiesterase 4B (Homo sapiens) (UniProt Q07343); assay: qHTS Assay for Inhibitors of PDE-IV (AID 607; active means well fitted activation curve with a large enough effect in the main read-out, with a control signal flat, not every such curve was filed as active; further: % of control where 0% means no effect); conditions: HEK293 ACTOne CNG channel cells, membrane potential fluorescence; series mostly up to 22.9 µM
Sequence of 3',5'-cyclic-AMP phosphodiesterase 4B (Homo sapiens) (Q07343 whole entry, looked up): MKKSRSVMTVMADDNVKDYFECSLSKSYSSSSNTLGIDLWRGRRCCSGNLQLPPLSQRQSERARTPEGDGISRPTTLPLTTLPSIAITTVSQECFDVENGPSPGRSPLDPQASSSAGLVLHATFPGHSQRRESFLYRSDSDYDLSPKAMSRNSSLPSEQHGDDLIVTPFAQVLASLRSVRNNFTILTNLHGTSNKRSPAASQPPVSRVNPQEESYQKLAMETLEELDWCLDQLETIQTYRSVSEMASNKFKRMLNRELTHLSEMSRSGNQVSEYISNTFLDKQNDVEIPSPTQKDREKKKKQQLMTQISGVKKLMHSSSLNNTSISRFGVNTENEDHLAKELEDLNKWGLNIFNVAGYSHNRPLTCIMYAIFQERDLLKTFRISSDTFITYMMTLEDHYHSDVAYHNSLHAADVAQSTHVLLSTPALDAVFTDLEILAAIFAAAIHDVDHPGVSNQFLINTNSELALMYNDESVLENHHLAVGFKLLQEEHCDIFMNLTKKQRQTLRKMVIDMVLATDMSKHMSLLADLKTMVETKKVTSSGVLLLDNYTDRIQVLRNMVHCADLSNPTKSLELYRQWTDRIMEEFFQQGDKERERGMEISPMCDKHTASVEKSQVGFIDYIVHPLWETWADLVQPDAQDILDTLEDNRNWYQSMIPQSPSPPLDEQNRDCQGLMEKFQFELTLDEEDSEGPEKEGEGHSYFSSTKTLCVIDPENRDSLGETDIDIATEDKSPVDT
Outline: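 Live HEK293 cells with a modified cyclic nucleotide-gated (CNG) channel report intracellular cAMP via membrane-potential dye fluorescence (ex 535/em 590 nm). Endogenous PDE-IV was targeted. Compounds were tested at up to 22.9 uM final; RO 20-1724 100 uM served as control.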

[9] = target: Dual specificity protein kinase CLK4 (Homo sapiens) (UniProt Q9HAZ1); assay: qHTS Assay for Inhibitors of CDC-like Kinase 4 (Kinase-Glo Assay) (AID 1770); conditions: recombinant Clk4, Kinase-Glo ATP depletion luminescence; series mostly up to 66.7 µM; further: nearly all actives have a fitted effect of over 65% in size; further: potency means the concentration at half of the fitted maximal effect
Sequence of Dual specificity protein kinase CLK4 (Homo sapiens) (Q9HAZ1 whole entry, looked up): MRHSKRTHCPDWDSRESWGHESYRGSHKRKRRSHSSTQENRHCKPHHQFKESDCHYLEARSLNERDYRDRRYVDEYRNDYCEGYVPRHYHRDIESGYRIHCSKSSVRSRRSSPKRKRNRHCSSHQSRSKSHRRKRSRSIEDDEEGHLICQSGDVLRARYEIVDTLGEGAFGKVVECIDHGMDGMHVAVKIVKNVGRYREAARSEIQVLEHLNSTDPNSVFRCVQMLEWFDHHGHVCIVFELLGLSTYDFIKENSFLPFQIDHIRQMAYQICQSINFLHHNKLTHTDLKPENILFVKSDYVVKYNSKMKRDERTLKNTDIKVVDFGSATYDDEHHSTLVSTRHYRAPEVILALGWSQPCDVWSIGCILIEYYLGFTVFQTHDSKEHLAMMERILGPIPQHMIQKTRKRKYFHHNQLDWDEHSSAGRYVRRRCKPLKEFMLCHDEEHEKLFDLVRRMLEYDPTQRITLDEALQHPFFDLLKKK
Outline: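 Readout: Kinase-Glo luminescence from ATP left after a 4.5 h room-temperature reaction of 25 nM Clk4 with 100 uM RS peptide and 1 uM ATP (final). Buffer: 25 mM Tris pH 7.5, 10 mM MgCl2.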

[10] = target: Dual specificity protein kinase CLK4 (Homo sapiens) (UniProt Q9HAZ1); assay: qHTS Assay for Inhibitors of CDC-like Kinase 4 (ADP-Glo Assay) (AID 1771); conditions: recombinant CLK4, ADP-Glo luminescence; series mostly up to 80 µM; further: nearly all actives have a fitted effect of over 70% in size; further: potency means the concentration at half of the fitted maximal effect
Outline: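 25 nM Clk4 with 100 uM RS repeat peptide and 1 uM ATP (final) in buffer with 2 mM MgCl2, 0.5 mM EGTA, 2.5 mM DTT, 0.01% Triton X-100; 1 h at room temperature; ADP-Glo luminescence for ADP formed.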

[11] = target: Dual specificity protein kinase CLK4 (Homo sapiens) (UniProt Q9HAZ1); assay: qHTS Assay for Inhibitors of CDC-like Kinase 4 (ADP-FP Assay) (AID 1795); conditions: Transcreener ADP fluorescence polarization; series mostly up to 50 µM; further: nearly all actives have a fitted effect of over 60% in size; further: potency means the concentration at half of the fitted maximal effect
Outline: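 FP readout: Orange Transcreener ADP2 tracer (4 nM) plus ADP antibody, read after 30 min at room temperature. Kinase step: 6.25 nM Clk4, 100 uM RS peptide, 1 uM ATP, pH 7.5, 1 h.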

[12] = target: Ubiquitin carboxyl-terminal hydrolase 1 (Homo sapiens) (UniProt O94782); assay: Inhibitors of USP1/UAF1: Pilot qHTS (AID 504865); conditions: purified USP1/UAF1, Ub-rhodamine cleavage fluorescence; series mostly up to 54.9 µM;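 further: rhodamine fluorescence freed from ubiquitin-rhodamine substrate followed over time; top concentration of the series differs between compounds; on the % scale 0 is the no-effect control and ±100 the full control effect; nearly all actives have a fitted effect of over 35% in size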
Sequence of Ubiquitin carboxyl-terminal hydrolase 1 (Homo sapiens) (O94782 whole entry, looked up): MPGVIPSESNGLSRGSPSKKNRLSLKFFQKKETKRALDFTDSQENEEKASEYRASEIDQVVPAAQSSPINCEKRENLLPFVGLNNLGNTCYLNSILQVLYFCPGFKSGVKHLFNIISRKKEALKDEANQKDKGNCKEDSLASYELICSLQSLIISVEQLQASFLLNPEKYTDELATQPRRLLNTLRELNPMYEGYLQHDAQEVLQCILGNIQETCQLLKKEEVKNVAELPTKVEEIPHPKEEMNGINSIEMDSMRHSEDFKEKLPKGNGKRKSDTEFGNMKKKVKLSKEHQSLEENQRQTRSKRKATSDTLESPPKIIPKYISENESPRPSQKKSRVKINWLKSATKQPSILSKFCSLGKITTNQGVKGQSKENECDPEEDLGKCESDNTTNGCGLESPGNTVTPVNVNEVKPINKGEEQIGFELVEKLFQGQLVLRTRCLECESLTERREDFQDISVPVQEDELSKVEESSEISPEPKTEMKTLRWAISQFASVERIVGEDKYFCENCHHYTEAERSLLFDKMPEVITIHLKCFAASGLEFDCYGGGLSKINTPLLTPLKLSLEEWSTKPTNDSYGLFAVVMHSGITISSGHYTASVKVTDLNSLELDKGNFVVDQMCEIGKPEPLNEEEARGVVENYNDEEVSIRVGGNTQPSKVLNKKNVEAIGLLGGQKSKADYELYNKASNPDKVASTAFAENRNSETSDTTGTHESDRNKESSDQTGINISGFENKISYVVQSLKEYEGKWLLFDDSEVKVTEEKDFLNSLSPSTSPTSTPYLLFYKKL
Outline: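 1nM USP1/UAF1 + cpd, 15 min RT; start w/ Ub-Rho 150nM final; kinetic FL 480/540 nm, 6 reads q60 s. Buffer 50mM HEPES pH 7.8, 0.5mM EDTA, 1mM TCEP, 0.01% Tween-20, 0.1 mg/ml BSA.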

[13] = Primary qHTS for small molecule stabilizers of the endoplasmic reticulum resident proteome: Secreted ER Calcium Modulated Protein (SERCaMP) assay (AID 1508630); conditions: SH-SY5Y GLuc-SERCaMP (Gaussia luciferase released on ER calcium loss) secretion, thapsigargin, luminescence; series mostly up to 38.4 µM; further: on the % scale 0 is the no-effect control and ±100 the full control effect
Outline: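 GLuc-SERCaMP-expressing SH-SY5Y cells, pretreated 16 h with compound, are challenged with thapsigargin to empty ER calcium stores; after 4 h, coelenterazine is added directly to the medium and luminescence is imaged.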

[14] = target: Cytochrome P450 2C9 (Homo sapiens) (UniProt P11712); assay: qHTS Assay for Inhibitors and Substrates of Cytochrome P450 2C9 (AID 883); conditions: recombinant CYP2C9, luciferin-H luminescence, 60 min; series mostly up to 57.1 µM; further: on the % scale 0 is the no-effect control and ±100 the full control effect; nearly all actives have a fitted effect of over 60% in size
Sequence of Cytochrome P450 2C9 (Homo sapiens) (P11712 whole entry, looked up): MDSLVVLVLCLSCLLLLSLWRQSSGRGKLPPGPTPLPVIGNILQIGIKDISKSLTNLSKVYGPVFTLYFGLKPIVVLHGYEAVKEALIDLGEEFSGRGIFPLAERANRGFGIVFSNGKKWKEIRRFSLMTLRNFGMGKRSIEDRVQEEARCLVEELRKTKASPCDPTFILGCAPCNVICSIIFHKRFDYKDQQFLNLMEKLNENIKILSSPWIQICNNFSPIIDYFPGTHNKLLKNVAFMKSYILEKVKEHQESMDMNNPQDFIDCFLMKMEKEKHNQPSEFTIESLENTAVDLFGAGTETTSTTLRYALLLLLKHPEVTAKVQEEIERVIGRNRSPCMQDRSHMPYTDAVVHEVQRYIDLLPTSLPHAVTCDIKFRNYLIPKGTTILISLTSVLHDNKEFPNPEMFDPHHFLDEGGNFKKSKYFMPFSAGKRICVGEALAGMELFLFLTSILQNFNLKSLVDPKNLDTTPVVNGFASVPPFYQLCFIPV
Outline: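 Human CYP2C9 (10nM) hydroxylated Luciferin-H (100uM, at its KM) to luciferin in 25mM KPO4. Compound was preincubated 10 min at 37C, then NADPH regeneration started a 60 min reaction at 37C. Luminescence was read after detection reagent, normalized to 57uM sulphaphenazole.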

[15] = target: Cytochrome P450 3A4 (Homo sapiens) (UniProt P08684); assay: qHTS Assay for Activators of Cytochrome P450 3A4 (AID 885); conditions: recombinant CYP3A4, Luciferin-PPXE luminescence, 60 min; series mostly up to 57.1 µM; further: nearly all actives have a fitted effect of over 65% in size
Sequence of Cytochrome P450 3A4 (Homo sapiens) (P08684 whole entry, looked up): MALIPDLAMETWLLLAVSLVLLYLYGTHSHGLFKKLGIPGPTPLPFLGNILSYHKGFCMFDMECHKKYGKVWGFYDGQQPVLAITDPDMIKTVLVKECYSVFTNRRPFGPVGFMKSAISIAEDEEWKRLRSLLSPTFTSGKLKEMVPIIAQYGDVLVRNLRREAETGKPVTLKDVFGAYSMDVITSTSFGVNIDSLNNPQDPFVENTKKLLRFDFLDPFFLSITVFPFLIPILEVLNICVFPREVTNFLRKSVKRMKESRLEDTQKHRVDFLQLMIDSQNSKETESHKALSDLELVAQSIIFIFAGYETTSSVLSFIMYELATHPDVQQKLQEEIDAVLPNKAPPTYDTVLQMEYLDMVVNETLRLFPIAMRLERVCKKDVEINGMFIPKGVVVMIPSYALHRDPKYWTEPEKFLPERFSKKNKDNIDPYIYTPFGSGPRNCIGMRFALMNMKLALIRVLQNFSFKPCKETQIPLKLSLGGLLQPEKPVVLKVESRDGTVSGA
Outline: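 Quantitative HTS format: compounds preincubated with 20nM human CYP3A4 and Luciferin-PPXE substrate at KM, reaction started by NADPH regeneration, stopped after 60 min, luciferase luminescence read 20 min later.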

COc1ccc2[nH]cc(CCNc3ccnc(-c4cccc(C#N)c4)n3)c2c1
active: Potency [9] 12.6 µM | Potency [10] 12.6 µM | Potency [11] 8.91 µM
inactive: Potency [1] > 11.4 µM | activity change, negative = inhibition [2] -12.9% | activity change, negative = inhibition [3] 23.2% | activity, negative = inhibition [4] -8.5% | Potency [5] > 46 µM | Potency [6] > 46 µM | Potency [7] | Potency [8] | Potency [12] | outcome [13]

N#Cc1cccc(-c2nc3cnc(N4CCOCC4)nc3n(Cc3ccc(F)cc3)c2=O)c1
inactive: Potency [1] > 11.4 µM | activity change, negative = inhibition [2] -7.31% | activity change, negative = inhibition [3] 27.2% | activity, negative = inhibition [4] 13.2% | Potency [5] > 9.22 µM | Potency [6] > 46 µM | Potency [7] | Potency [8] | Potency [14] | Potency [9] | Potency [10] | Potency [11] | Potency [12] | outcome [13]

COc1ncc2nc(-c3cn(C)c4ccccc34)c(=O)n(C[C@H]3CCCO3)c2n1
inactive: Potency [1] > 11.4 µM | activity change, negative = inhibition [2] -6.51% | activity change, negative = inhibition [3] 3.98% | activity, negative = inhibition [4] -5.17% | Potency [5] > 9.22 µM | Potency [6] > 46 µM | Potency [7] | Potency [9] | Potency [10] | Potency [11] | Potency [12] | outcome [13]

COc1ncc2ncc(=O)n(CCc3ccccc3)c2n1
active: Potency [9] 14.1 µM | Potency [10] 14.1 µM | Potency [11] 10 µM
inactive: Potency [1] > 11.4 µM | activity change, negative = inhibition [2] -10.9% | activity change, negative = inhibition [3] 4.91% | activity, negative = inhibition [4] -13.6% | Potency [5] > 9.22 µM | Potency [6] > 46 µM | Potency [7] | Potency [8] | Potency [12] | outcome [13]

COc1ccc(Oc2ncc3nc(-c4cccc(C#N)c4)c(=O)n(C)c3n2)cc1
inactive: Potency [1] > 11.4 µM | activity change, negative = inhibition [2] -0.821% | activity change, negative = inhibition [3] -9.84% | activity, negative = inhibition [4] -2.78% | Potency [5] > 9.22 µM | Potency [6] > 46 µM | Potency [7] | Potency [8] | Potency [9] | Potency [10] | Potency [11] | Potency [12] | outcome [13]

Cc1nc2cnc(Oc3ccccc3)nc2n(Cc2cccs2)c1=O
inactive: Potency [1] > 11.4 µM | activity change, negative = inhibition [2] -17.8% | activity change, negative = inhibition [3] 20.1% | activity, negative = inhibition [4] -0.465% | Potency [5] > 9.22 µM | Potency [6] > 46 µM | Potency [7] | Potency [8] | Potency [15] | Potency [9] | Potency [10] | Potency [11] | outcome [13]

COc1ccccc1-c1cncnc1Nc1ccccc1
inactive: Potency [1] > 11.4 µM | activity change, negative = inhibition [2] -6.14% | activity change, negative = inhibition [3] -4.57% | activity, negative = inhibition [4] 5.08% | Potency [5] > 46 µM | Potency [6] > 46 µM | Potency [7] | Potency [8] | Potency [9] | Potency [10] | Potency [11] | Potency [12] | outcome [13]

Cc1cnc(CNc2nc(-c3c(C)noc3C)nc3ccccc23)cn1
inactive: Potency [1] > 11.4 µM | activity change, negative = inhibition [2] 9.21% | activity change, negative = inhibition [3] 15% | activity, negative = inhibition [4] -4.92% | Potency [5] > 46 µM | Potency [6] > 46 µM | Potency [7] | Potency [9] | Potency [10] | Potency [11] | Potency [12] | outcome [13]

O=c1c(-c2ccccc2)nc2cnc(Nc3ccccc3)nc2n1C[C@H]1CCCO1
inactive: Potency [1] > 11.4 µM | activity change, negative = inhibition [2] 1.69% | activity change, negative = inhibition [3] -14.2% | activity, negative = inhibition [4] -4.27% | Potency [5] > 9.22 µM | Potency [6] > 46 µM | Potency [7] | Potency [8] | Potency [15] | Potency [9] | Potency [10] | Potency [11] | Potency [12] | outcome [13]

O=c1c(-c2ccc(Cl)cc2)nc2cnc(Nc3ccccc3)nc2n1C1CC1
inactive: Potency [1] > 11.4 µM | activity change, negative = inhibition [2] -1.39% | activity change, negative = inhibition [3] -9.46% | activity, negative = inhibition [4] -0.41% | Potency [5] > 9.22 µM | Potency [6] > 46 µM | Potency [7] | Potency [8] | Potency [9] | Potency [10] | Potency [11] | Potency [12] | outcome [13]

Cc1noc(C)c1-c1cncnc1-n1ccnc1
inactive: Potency [1] > 11.4 µM | activity change, negative = inhibition [2] 0.604% | activity change, negative = inhibition [3] -5.32% | activity, negative = inhibition [4] 12.7% | Potency [5] > 46 µM | Potency [6] > 46 µM | Potency [7] | Potency [8] | Potency [9] | Potency [10] | Potency [11] | Potency [12] | outcome [13]

COc1ccc(Oc2ncc3ncc(=O)n(-c4ccc(OC)cc4)c3n2)cc1
inactive: Potency [1] > 11.4 µM | activity change, negative = inhibition [2] -24.9% | activity change, negative = inhibition [3] -12.3% | activity, negative = inhibition [4] -13.9% | Potency [5] > 9.22 µM | Potency [6] > 46 µM | Potency [7] | Potency [8] | Potency [12] | outcome [13]
active: Potency [9] 2.82 µM | Potency [10] 2 µM | Potency [11] 4.47 µM

COc1cccc(Cn2c(=O)c(-c3cn(C)c4ccccc34)nc3cnc(N4CCOCC4)nc32)c1
inactive: Potency [1] > 11.4 µM | activity change, negative = inhibition [2] 5% | activity change, negative = inhibition [3] 7.78% | activity, negative = inhibition [4] 10.6% | Potency [5] > 9.22 µM | Potency [6] > 46 µM | Potency [7] | Potency [8] | Potency [9] | Potency [10] | Potency [11] | Potency [12] | outcome [13]
